Experimental data published in PubChem BioAssay AID2462 (Broad Institute, 2010).
Screen size: about 330,000 compounds; about 220 (0.067%) were called active.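 The calls were made as follows: active = over half of replicate activation scores above 10%, or exactly half above 10 with the replicate mean above 10; inconclusive = replicate mean below 10 yet half the replicates above 10; inactive = over half of replicates below 10.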 Shown is part of a subset that was picked to be rich in actives.

experiment: caspase 3/7 activation in MEF A1-2A-BIM cells, primary screen, A1 inhibitor project, cell-based, luminescence, HTS (AID 2462); conditions: Caspase-Glo 3/7 luminescence, 3 h, stronger effect = higher value, percent of clofoctol response, vehicle zero, concentration not given here

Compound	caspase activation
CC(=O)N(CN1C(=O)C2C3C=CC(C3)C2C1=O)c1cccc(Cl)c1 (stereo not given)	0.192% (inactive)
CC(C)CNC(=S)NNC(=O)c1ccccc1OC(F)F	1.35% (inactive)
CCCCc1ccc(NC(=S)N2CCCC(CO)C2)cc1 (stereo not given)	-0.669% (inactive)
O=c1cc(CN2CCN(c3cccc(Cl)c3)CC2)c2cc3c(cc2o1)CCCC3	0.443% (inactive)
COc1ccc(C(=O)NCCSc2ccccc2C)cc1	-1.26% (inactive)
CC(=O)C(C)n1cnc2scc(-c3ccc(C)cc3)c2c1=O (stereo not given)	0.409% (inactive)
CCOc1ccccc1-n1c(SCC(=O)NCc2ccco2)nnc1-c1ccncc1	-0.681% (inactive)
Cc1ccc(/C=C/C(=O)OCC(=O)NCc2ccc(Cl)cc2)o1	-0.527% (inactive)
CCC1(C(=O)c2ccccc2)C(c2cccc([N+](=O)[O-])c2)C1(C(=O)OC)C(=O)OC (stereo not given)	-0.612% (inactive)
CCC(C)NC(=O)N[C@@H](CCSC)C(=O)O (stereo not given in full)	0.604% (inactive)
CN(C(=O)CSc1nnc(N)s1)c1c(N)n(Cc2ccccc2)c(=O)[nH]c1=O	0.167% (inactive)
Cc1[nH]n(-c2ccccc2)c(=O)c1/C=N/NC(=O)c1ccoc1C	-3.41% (inactive)
Cc1cc(NC(=O)CSc2nnc(-c3ccco3)n2N)no1	-0.817% (inactive)
COC(=O)C(=Nc1ccccc1)/C(C(=O)C(=O)N(C)c1ccccc1)=C(\O)c1ccc(Cl)cc1	-1% (inactive)
CN(c1ccc2nc3ccccc3c(=O)n2n1)C1CCCCC1	0.636% (inactive)
OCCC1CN(Cc2cnc(-c3ccccc3)s2)CCN1CCc1ccccc1 (stereo not given)	0.493% (inactive)
COc1cc(-c2nnc(NC(=O)C3=COCCO3)o2)cc(OC)c1OC	0.457% (inactive)
O=C(c1cc2ccccc2o1)N1CCN(S(=O)(=O)c2ccc(Cl)s2)CC1	-0.105% (inactive)
CC(NC(=S)Nc1ccccc1)C1COc2ccccc2O1 (stereo not given)	-0.247% (inactive)
CCOc1ccccc1NC(=O)NC1CCCCCCC1	-0.841% (inactive)
COc1ccc(OCC(=O)NN2Cc3ccccc3C2=N)cc1	1.26% (inactive)
CCOC(=O)c1c(-c2cccc(N)c2)cn2ccccc12	0.104% (inactive)
CN(C)C(=O)Cn1c(=O)n(S(=O)(=O)c2ccccc2)c2ccccc21	-0.645% (inactive)

Compound	caspase activation
O=C(NNC(=O)c1cccc(S(=O)(=O)Nc2ccc(Cl)cc2)c1)c1ccc(=O)[nH]c1	-1.36% (inactive)
O=S(=O)(Nc1ccc(-c2ccc(N3CCOCC3)nn2)cc1)c1cc(Cl)ccc1Cl	0.476% (inactive)
ON=C1/C(=N\O)CC2(C/C1=N/O)OCCO2	0.622% (inactive)
CC(C)(C)N(Cc1ccccc1)C(=O)COC(=O)CCc1c[nH]c2ccccc12	-1% (inactive)
Nc1ccccc1SC(C[N+](=O)[O-])c1ccccc1 (stereo not given)	9.45% (active)
O=C(NNS(=O)(=O)c1c(F)cc(F)c(Cl)c1F)C12CC3CC(CC(C3)C1)C2	0.494% (inactive)
CCS(=O)(=O)c1cc([N+](=O)[O-])c(Sc2ccccc2N)s1	1.52% (inactive)
CCOC(=O)C(NC(=O)CC(C)C)(Nc1sc2c(c1C(N)=O)CCCC2)C(F)(F)F (stereo not given)	0.722% (inactive)
O=S(=O)(c1ccccc1)N(Cc1cccc(F)c1)c1ccccc1	0.447% (inactive)
O=C(NCCc1ccco1)C(=O)NCCC1CCCCN1S(=O)(=O)c1ccccc1 (stereo not given)	0.605% (inactive)
C#CCOCCOCCOCCNc1nc(N2CCN(C(=O)C([C@@H](C)O)n3cc([C@@H](N)CCCCN)nn3)CC2)nc(N2CCN(C(=O)[C@H](CCCCN)n3cc(CN)nn3)CC2)n1 (stereo not given in full)	0.837% (inactive)
FC(F)(F)c1ccnc(Oc2ccc(C3=NCCS3)cc2)c1	-5.34% (inactive)
CCn1ncc(CNC(=O)C2(C)CC2(Br)Br)c1C (stereo not given)	-0.282% (inactive)
CCc1ccc(/C=N/NC(=O)c2ccc(OC3CCCC3)cc2)s1	-0.334% (inactive)
Cc1c(C(=O)NNC(=O)c2ccncc2)oc2ccccc12	-1.06% (inactive)
O=C(Nc1nnc(C2=COCCO2)o1)c1ccc([N+](=O)[O-])s1	-4.99% (inactive)
CCOC(=O)C1=C(CN2CCc3ccccc32)NC(=O)NC1c1cc(C)ccc1C (stereo not given)	-0.324% (inactive)
Cc1ccc(CC2C(=O)N(c3ccc(F)cc3)C(=O)C2C)cc1 (stereo not given)	0.618% (inactive)
Cc1ccc(S(=O)(=O)N2CCN(C(=O)CN3C(=O)NC(C)(c4ccc(Cl)cc4)C3=O)CC2)c(C)c1 (stereo not given)	-0.688% (inactive)
CNC(=O)COc1ccc(S(=O)(=O)Nc2ccccc2)cc1	-0.951% (inactive)
Cc1ccc2cc3cc(C(=O)N4CCCCCC4)oc3nc2c1	0.083% (inactive)
C#CCOCCOCCOCCNc1nc(N2CCN(C(=O)[C@H](CCCN=C(N)N)n3cc(C(N)[C@@H](C)CC)nn3)CC2)nc(N2CCN(C(=O)[C@H](CO)n3cc([C@@H](N)C(C)C)nn3)CC2)n1 (stereo not given in full)	0.85% (inactive)
Cc1cc(NC(=O)CN2C(=O)NC(C)(CCc3ccccc3)C2=O)no1 (stereo not given)	-0.914% (inactive)

Compound	caspase activation
CC1=C(C(N)=O)C(c2sccc2C)n2nnnc2N1 (stereo not given)	-0.851% (inactive)
COc1ccc(Nc2ccc([N+](=O)[O-])cn2)cn1	-0.342% (inactive)
Cc1ccc(NC(=O)c2ccc(Oc3ncccn3)cc2)cc1	-1.4% (inactive)
COc1ccc(CNC(=O)c2ccc(NS(=O)(=O)c3ccc4[nH]c(=O)[nH]c4c3)cc2)cc1OC	-0.468% (inactive)
CC1(C)COC(c2cccn2Cc2ccccc2Cl)=N1	-0.0448% (inactive)
COc1ccc2c(c1)CCNC2Cc1ccc(OC)c(O)c1 (stereo not given)	2.35% (inactive)
Cc1ccc(N/N=C2\COC(C)(C)CC2=O)cc1	0.0616% (inactive)
CSc1nnnn1-c1c(C)cc(C)cc1C	-0.157% (inactive)
Cn1c(CCCOc2ccc(Cl)cc2Cl)n[nH]c1=S	-0.629% (inactive)
Cc1ccc(-n2c(SCC(=O)Nc3ncc(Cl)cc3Cl)nc3ccccc32)cc1	0.221% (inactive)
COc1ccc(CNC(=O)CN2CCC(n3nnc4cc(F)ccc43)CC2)cc1	-0.421% (inactive)
CCCCC(O)(CCCC)C(=O)NN(C(=O)CCl)c1ccccc1	0.273% (inactive)
CC(C)N(C(=O)CN1CCN(S(=O)(=O)c2ccc(Br)s2)CC1)C(C)C	1.33% (inactive)
Cc1ccc(-n2ncc3c2CC(C)(C)CC3NC(=O)Cc2c(C)noc2C)cc1 (stereo not given)	1.06% (inactive)
COc1cc2c(cc1OC)C(C(=O)Nc1cc(C)c(OC)c(C)c1)CC(=O)N2 (stereo not given)	0.803% (inactive)
CC1CCc2[nH]c3ccc(C(=O)N(C)CC(=O)Nc4cccc(F)c4)cc3c2C1 (stereo not given)	0.268% (inactive)
O=c1c(-c2ccccc2Cl)c[nH]n1-c1ccccc1	-1.88% (inactive)
O=C(C1CCCO1)N1CCN(C(=S)NC2CC2)CC1 (stereo not given)	-0.789% (inactive)
Cc1cc(C)n(S(=O)(=O)c2cccc([N+](=O)[O-])c2)n1	0.962% (inactive)
O=C1CCC(C(=O)N2CCCCO2)CN1Cc1cccc(C(F)(F)F)c1 (stereo not given)	0.28% (inactive)
O=C(NCc1ccccc1)C1CCCN(c2nc3ccsc3c(=O)s2)C1 (stereo not given)	-0.382% (inactive)
CCC1=NN(C(=O)Cc2ccc([N+](=O)[O-])cc2)C(O)(c2ccc(Br)cc2)C1 (stereo not given)	1.08% (inactive)
COc1cccc(NC(=O)CN(C)C(=O)/C=C/c2cc(OC)ccc2OC)c1	-0.126% (inactive)

Compound	caspase activation
CC1CCCN(C(C(=O)Nc2ccc(C(C)C)cc2)c2ccc3c(c2)OCO3)C1 (stereo not given)	-0.471% (inactive)
CC(=O)Nc1ccc(Sc2ccccc2C(=O)N2CCCC2)cn1	0.126% (inactive)
CC12CCC(C(=O)N(NC(=O)c3ccccc3O)C1=O)C2(C)C (stereo not given)	1.44% (inactive)
O=[N+]([O-])C(=c1ccc2c(c1)N1C3=C(CCCC3)CC3CCCCC31N=2)[N+](=O)[O-] (stereo not given)	6.39% (active)
O=C1c2ccccc2NC(c2ccccn2)N1NS(=O)(=O)c1ccccc1 (stereo not given)	1.93% (inactive)
COc1cc2c(cc1NC(=O)CN1CCN(S(=O)(=O)c3ccc(F)cc3)CC1)oc1ccccc12	-0.105% (inactive)
Nc1nc(Br)c2ccccc2c1-c1ccc(F)cc1	-0.0976% (inactive)
COC(=O)[C@H]1Cc2cnoc2C[C@]1(C)C(=O)O	-0.157% (inactive)
CCC1C(=O)NCCN1C(=O)c1ccc2nc(Cc3ccc(OC)cc3)oc2c1 (stereo not given)	-0.419% (inactive)
C=CCC1(C#N)C(=S)NC(C)=C(C(=O)OCC)C1c1ccccc1 (stereo not given)	0.0109% (inactive)
O=C(O)c1cccnc1Sc1ncnc2sc3c(c12)CCC3	-0.234% (inactive)
O=[N+]([O-])/C=C/c1ccc2c(ccn2Cc2ccccc2)c1	9.93% (active)
COc1ccccc1CNC(=O)CCCNS(=O)(=O)c1cccc2nsnc12	0.433% (inactive)
COCCNc1ccc(-c2n[nH]c(=O)c3ccccc23)cc1[N+](=O)[O-]	-1.33% (inactive)
CCOC(=O)c1c(C)n(C)c2ccc(OC)c(NS(=O)(=O)CC)c12	-0.135% (inactive)
CCCCCn1c(=O)c(C(=O)OCC)c(Cl)c2ccccc21	0.0442% (inactive)
N#CCSc1nc(-c2ccccc2)nc2ccc(F)cc12	1.31% (inactive)
Cc1cc(=O)[nH]c(S)c1C#N	0.51% (inactive)
COc1cc(/C=C/C(=O)OCC(=O)c2ccccc2)cc(OC)c1OC	0.0945% (inactive)
O=C(O)c1cc2ccccc2c(=O)s1	1.64% (inactive)
COc1ccc(C2CC(=O)C=C(NCC3CCCO3)C2)cc1 (stereo not given)	1.09% (inactive)
